Measurements as given in PubChem BioAssay AID488835 (Broad Institute, 2010).
In all, about 1,400 compounds went through this assay and about 140 (10%) were called active.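 The calls were made as follows: active = Half-maximal inhibitory dose from the fit at or below ten times the top valid tested dose; inconclusive = Invalid fit, or flat curve showing 30 to 70% inhibition; inactive = the rest.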 The list is a sample of the results. Measured potencies and affinities stand elsewhere.

target: Lysine-specific demethylase 4C (Homo sapiens) (UniProt Q9H3R0); assay: inhibition of JMJD2C H3K9me3 demethylation – biochemical, DELFIA europium, cherry-picked samples, dose response (AID 488835); details: GST-JMJD2C(1-420); series mostly up to 6 µM; activity change, negative = inhibition: at the top concentration;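 also: signal is the H3K9me2 demethylation product detected by a dimethyl-specific antibody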
Sequence (Q9H3R0 1-420 limits assumed): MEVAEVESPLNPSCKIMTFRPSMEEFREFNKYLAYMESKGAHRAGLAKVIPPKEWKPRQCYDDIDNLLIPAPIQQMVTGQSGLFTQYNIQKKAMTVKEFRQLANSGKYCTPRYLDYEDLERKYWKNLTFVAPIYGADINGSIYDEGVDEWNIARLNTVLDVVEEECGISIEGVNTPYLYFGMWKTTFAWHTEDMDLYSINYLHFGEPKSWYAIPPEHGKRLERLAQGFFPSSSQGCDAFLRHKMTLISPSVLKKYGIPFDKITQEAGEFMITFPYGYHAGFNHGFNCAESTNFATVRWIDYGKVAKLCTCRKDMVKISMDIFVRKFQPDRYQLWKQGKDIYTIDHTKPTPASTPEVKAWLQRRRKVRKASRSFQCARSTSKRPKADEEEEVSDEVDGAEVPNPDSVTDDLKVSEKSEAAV

Activity change, negative = inhibition, inactive:
c1ccc(Nc2n[nH]nc2-c2ccccc2)cc1 7.58%, CCn1c(=O)c(-c2nc3ccccc3[nH]2)c(O)c2ccccc21 -0.309%, C[C@H](CO)N1C[C@H](C)[C@@H](CN(C)C(=O)Nc2ccc(C(F)(F)F)cc2)Oc2c(cccc2N(C)C)C1=O 5.89%, Cc1cc2oc(=O)cc(CSc3nnc(-c4cccs4)o3)c2cc1C(C)C -1.88%, CC(=O)N1C(c2ccccc2O)C[C@]2(C)CC(=O)NC12 (some centres undefined) -1.35%, CCCc1cc(=O)[nH]c(SCC(=O)Nc2cc(S(=O)(=O)N(CC)c3ccccc3)ccc2Cl)n1 1.6%, Cc1ccc(C(=O)Nc2sc3c(c2C(=O)O)CCCC3)o1 1.03%, CN(C)CCCN1C(=O)C(=O)/C(=C(/O)c2ccncc2)C1c1ccccc1 (centres undefined) 10.2%, COc1ccc(C(=O)OCC(=O)c2ccccc2)cc1S(=O)(=O)N1CCOCC1 6.12%, Cc1cc(C(=O)OCc2nnc(-c3ccccc3)o2)c(C)n1-c1ccccc1 -4.32%, Cc1ccc(C2CC(c3cccc(Br)c3)Nc3nnnn32)cc1 (centres undefined) 0.226%, Cc1cc(N(CN2CCCC2=O)C(=O)c2ccc(F)cc2)no1 3.57%, COC(=O)[C@]1(C)N[C@H](CN(C)C(=O)NC(C)C)[C@@H]2C(=O)N(Cc3ccccc3)C(=O)[C@@H]21 0.422%, COc1ccc(NC(=O)Nc2ccc3c(c2)C(=O)N([C@H](C)CO)C[C@H](C)[C@@H](CN(C)S(=O)(=O)c2cccs2)O3)cc1 8.17%, CC(C)NC(=O)Nc1ccc2c(c1)C(=O)N([C@H](C)CO)C[C@@H](C)[C@@H](CN(C)C(=O)NC1CCCCC1)O2 1.53%, CCCn1nnnc1SCC(=O)NNC(=O)c1ccco1 -3.08% [at 1.6 µM], CCCn1c(SCC(=O)Nc2c(C)cccc2CC)nnc1C(C)C 7.38%, Cc1cc(OC(=O)N2CCOCC2)cc(C)c1Cl 3.18%, CC1CN(Cc2ccccc2)c2nc3c(c(=O)n(C)c(=O)n3C)n2C1 (centres undefined) 4.53%, OC1(c2cccc(F)c2)CCN(Cc2ccncc2)CC1 4.04%, CCOC(=O)CNC(=O)CNC(=O)c1ccc(OC)cc1 0.278%, COc1ccc(CCC(=O)Nc2sccc2C#N)cc1 -2.95%, COc1ccc(CCNC(=O)COC(=O)c2ccc(Br)o2)cc1 1.54%, COc1cc(-c2nc(-c3cccc(C)c3)no2)cc(OC)c1OC -3.71%, Cc1[nH]n2c(=O)c3c(nc2c1-c1ccccc1)CCCC3 -5.83%, CCOC(=O)C1=C(c2ccccc2)NC(=O)NC1c1ccc(O)c(OCC)c1 (centres undefined) 0.617%, CCOC(=O)C1=C(C)NC(=O)NC1c1ccc(Br)s1 (centres undefined) -6.07%, O=C(c1cccc(-n2cccc2)c1)N1CCN(S(=O)(=O)c2c(F)cccc2F)CC1 -0.611%, CC(=O)N1CCN(c2ccc([N+](=O)[O-])c(-n3nc(C)cc3C)c2)CC1 3.15%, Cc1ccc(S(=O)(=O)NC(=O)NC(C)Cc2ccccc2)cc1 (centres undefined) 0.87%, COc1ccc(NC(=O)N(C)C[C@H]2Oc3c(NS(=O)(=O)c4cn(C)cn4)cccc3C(=O)N([C@H](C)CO)C[C@@H]2C)cc1 3.1%, Nc1ncnc2c1ncn2[C@@H]1O[C@H](CNCC#Cc2ccccc2)[C@@H](O)[C@H]1O 2.42%, C=CCn1c(O)c(N=Nc2ccccc2C)c2ccccc21 -0.66%, C=CCn1c(-c2cccc3ccccc23)n[nH]c1=S -0.0654%, c1ccn2c(SCc3cn4ccsc4n3)nnc2c1 4.63%, CCOc1cccc(C2C(C(=O)c3ccco3)=C(O)C(=O)N2Cc2ccncc2)c1 (centres undefined) -1.49%, CCC(C)(C)NC(=O)C(c1cccn1C)N(Cc1ccc(OC)cc1)C(=O)Cn1nnc2ccccc21 (centres undefined) 1.52%, O=C(Oc1cccc(NC(=O)c2ccco2)c1)c1cccc(S(=O)(=O)N2CCCC2)c1 0.126%, Cc1cc(-n2c(SCC(=O)NCc3cccs3)nc3n[nH]c(C)c3c2=N)ccc1Cl 4.17%, O=c1[nH]c(S)nc2sc3c(c12)CCCC3 -1.73%, CCOC(=O)C1=C(C)NC2=C(C(=O)CCC2)C1c1coc2ccccc2c1=O (centres undefined) 2%, CCOc1cc(CN2CCN(CCc3ccccc3)C(CCO)C2)ccc1OC (centres undefined) 4.52%, COc1ccc(CCNC(=O)c2ccccc2Cl)cc1OC 3.52%, CCc1ccc(NC(=O)N(CCN2CCOCC2)C2CCN(C(C)=O)CC2)cc1 3.77%, Cc1nnc(SCc2nnc(-c3ccccc3)o2)n(N)c1=O -1.28%, COc1ccc(NC(NC(=O)c2cccnc2)C(Cl)(Cl)Cl)cc1 (centres undefined) 0.574%, CCCC(=O)Nc1nn(C)c2nc3c(C)cccc3cc12 -4.26%, O=C(COc1ccc(NC(=O)c2ccccc2)cc1)c1ccccc1 2.44%, C[C@@H]1CC[C@]2(C(=O)O[C@@H]3O[C@H](CO)[C@@H](O)[C@H](O)[C@H]3O)CC[C@]3(C)C(=CCC4[C@@]5(C)C[C@@H](O)[C@H](O)[C@@](C)(C(=O)O[C@@H]6[C@H](O)C[C@@]7(C)C(CC[C@]8(C)C7CC=C7[C@H]9[C@](C(=O)O[C@@H]%10O[C@H](CO)[C@@H](O)[C@H](O)[C@H]%10O)(CC[C@@H](C)[C@@]9(C)O)CC[C@]78C)[C@@]6(CO)C(=O)O)C5CC[C@]43C)[C@@H]2[C@]1(C)O (some centres undefined) 8%, Cc1cccc(C(=O)NCC(c2ccco2)N2CCc3ccccc32)c1 (centres undefined) 4.14%, COc1ccc(Nc2ncnc3sc(-c4ccccc4)cc23)cc1OC 0.937%, COc1ccccc1Cc1nnc(NC(=O)C2CCN(C(=O)c3ccco3)CC2)s1 3.52%, CCN(C[C@H]1N[C@@](C)(C(=O)OC)[C@H]2C(=O)N(C)C(=O)[C@@H]12)C(=O)Nc1ccc(C)cc1 0.134%, CCCCN(CC)S(=O)(=O)c1ccc(C(=O)Nc2nnc(COC)o2)cc1 3.36%, O=C(NCc1cccc(Cl)c1)c1ccc2c(c1)OCO2 2.71%, Cc1cc(C)nc(NC(N)=NC(C)c2ccccc2)n1 (centres undefined) -7.76%, CCn1c(O)c(N=NC2=NC(=O)CS2)c2ccccc21 0.856%, O=C(CCSCc1ccccc1F)NCCc1ccccc1 9.82%, Cc1noc(C)c1S(=O)(=O)N(C)C[C@H]1Oc2c(NC(=O)Nc3ccc(C(F)(F)F)cc3)cccc2C(=O)N([C@H](C)CO)C[C@@H]1C -5.65%, Cc1ccc(C(=O)N2CCN(c3ccc(Cl)cc3)CC2)cc1 1.79%, COc1cccc(NC(=O)CCN2C(=O)C3CC=CCC3C2=O)c1 (centres undefined) -8.52%, NC(=O)Cn1nc([N+](=O)[O-])nc1Oc1ccccc1F -7.81%, S=C(NCc1ccco1)Nc1cccc(Cl)c1 -6.24%, O=C(NCc1ccccc1)c1ccc2c(c1)OCCO2 1.89%, Cc1noc(C)c1NC(=O)Nc1cccc2c1O[C@H](CN(C)C(=O)Nc1ccc3c(c1)OCO3)[C@@H](C)CN([C@H](C)CO)C2=O 12.1%, Cc1[nH]n(-c2ccccc2)c(=O)c1N=Nc1nccs1 -6.11%, CCOC(=O)N1CCc2c(sc3nc4n(c(=O)c23)N=C(C)CS4)C1 -0.154%, COc1ccc(CN(Cc2nc3ccccc3c(=O)[nH]2)C(=O)NC2CCCCC2)cc1 -0.777%, NC(=O)C1CCN(C(=O)c2ccc(Oc3cc(Cl)cc(Cl)c3)o2)CC1 -2.91%, COc1ccccc1-n1cnnc1SCC(=O)Nc1ncc(Cl)cc1Cl -7.89% [at 1.6 µM], COc1ccccc1NC(=O)COC(=O)/C=C/c1cccs1 6.16%, COc1ccccc1NC(=O)c1cccs1 -1.1% [at 1.6 µM], O=[N+]([O-])c1cc(Cl)ccc1Nc1ccccc1 2.42%, O=C(COC(=O)c1ccc(O)cc1)Nc1ccc(Cl)cc1 0.856%, CC(=O)Nc1ccc(NC(=O)C2CCN(C(=O)c3cccs3)CC2)cc1 -11.3%, O=C(NCC1CCCO1)C(c1ccc(F)cc1)N(CCCN1CCOCC1)C(=O)c1ccc(-c2ccccc2)[nH]1 (centres undefined) 10.5%, COCCn1c(C(C)C)nc2sc3ccccc3c(=O)c2c1=O 5.81%, COC(=O)CNS(=O)(=O)c1ccc(C)cc1 2.24%, COC(=O)[C@]1(C)N[C@H](CN(C)C(=O)Nc2ccc(C)cc2)[C@@H]2C(=O)N(Cc3ccccc3)C(=O)[C@@H]21 3.23%
